Bioassay records: PubChem, Paczesny and Yang Labs, IUPUI and University of Michigan
The sample as a whole holds a higher share of hits than the screen did.
ST2 inh: IL1RL1 inhibition; inhibition, % for hits at 17 µM; AlphaLISA ST2-Fc/biotin-IL-33 interaction, 1 h; Q01638; 78,000 compounds, 2.3% hits; AID 1259354; in the data active = inhibition above about 30%
Target sequence (Q01638 whole entry, looked up): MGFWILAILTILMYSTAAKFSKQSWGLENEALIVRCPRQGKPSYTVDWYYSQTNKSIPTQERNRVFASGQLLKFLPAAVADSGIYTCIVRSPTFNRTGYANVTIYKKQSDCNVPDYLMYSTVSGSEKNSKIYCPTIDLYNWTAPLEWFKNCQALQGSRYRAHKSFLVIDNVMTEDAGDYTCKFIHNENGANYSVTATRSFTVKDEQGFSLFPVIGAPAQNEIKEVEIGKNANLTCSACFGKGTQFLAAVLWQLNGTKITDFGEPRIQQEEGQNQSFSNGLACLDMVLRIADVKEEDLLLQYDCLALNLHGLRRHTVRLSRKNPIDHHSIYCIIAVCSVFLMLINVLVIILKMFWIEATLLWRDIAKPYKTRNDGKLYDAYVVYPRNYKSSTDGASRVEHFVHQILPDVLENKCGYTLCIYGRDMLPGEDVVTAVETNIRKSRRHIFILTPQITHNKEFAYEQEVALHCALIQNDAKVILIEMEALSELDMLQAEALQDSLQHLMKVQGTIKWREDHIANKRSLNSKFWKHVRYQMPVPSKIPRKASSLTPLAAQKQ
Numbers stand for hits; – = inactive; ! = not active in a repeat.

SMILES	ST2 inh
CC(C)n1c(=N)c(C(=O)NCCN2CCOCC2)cc2c(=O)n3ccccc3nc21	–
COc1cc(C2NC(=O)NC(C)=C2C(=O)OCC(C)C)ccc1OCc1ccccc1 (centres undefined)	–
Cc1cc(N2CCN(C)CC2)nc2ccc(NC(=O)CCC(=O)N3CCC(C(N)=O)CC3)cc12	–
COc1ccccc1NS(=O)(=O)c1ccc(C(C)(C)C)cc1	–
O=C1NN(c2cc(Cl)cc(Cl)c2)C(=O)/C1=C\c1cccn1-c1ccc([N+](=O)[O-])cc1	–
CC(=O)c1ccc(N=Cc2c(C)[nH]n(-c3ccccc3)c2=O)cc1	–
O=c1oc2ccc(Cl)cc2cc1-c1nnc(-c2cccc(Br)c2)o1	–
CCSC1=N/C(=C\c2ccc3c(c2)OCO3)C(=O)S1	55%
O=C1c2ccccc2NC(c2cccc(F)c2)N1c1ccc(F)cc1 (centres undefined)	–
Cc1ccc2c(c1)c1c(n2CCC#N)CCN(C)C1	42%
COc1ccc(Nc2ccccc2)c(C)c1	37%
O=C1C2[C@H](C(=O)N1c1cccc(Br)c1)C1c3ccccc3C2(C(=O)O)c2ccccc21 (some centres undefined)	–
O=c1oc2ccccc2cc1C1=Nn2c(nnc2-c2cccc(F)c2)SC1	–
N#Cc1nc(-c2ccc(Cl)cc2)oc1NCc1ccco1	35%!
O=C(c1cccc(Cn2cccn2)c1)N1CCCC(Nc2ccc(F)cc2)C1 (centres undefined)	–
CC1CCC(C(=O)NC(C(=O)Nc2ccncc2)C(C)C)CC1 (centres undefined)	–
COc1ccccc1/C=C/C1=NC(=C\c2cc(Br)cs2)/C(=O)O1	–
CC(C)N1CCC(C(=O)NCC2(c3ccc(F)cc3)CCOC2)CC1 (centres undefined)	–
CCSC1=N/C(=C\c2ccc(N(CC)CC)cc2OC)C(=O)S1	65%
O=c1c2c(nc(SCc3cccc(F)c3)n1-c1ccc(Cl)cc1)CCS2	–
CC(CC(O)C(O)C(C)(C)O)C1CCC2(C)C3CCC4C(C)(C(=O)OC5OC(CO)C(O)C(O)C5O)C(O)CC(O)C45CC35CCC12C (centres undefined)	–
O=C(O)C[C@@H]1CCN(C(=O)Cc2cccs2)C[C@@H]1CCN1CCOCC1	54%
CCCn1cnc2c1CN(C(=O)c1ccccc1OC)[C@H](C(=O)OC)C2	–
O=C1OC(c2ccc([N+](=O)[O-])cc2)=N/C1=C\c1ccccc1	–
COc1ccc(OC)c(NC(=O)C2CCCN(S(=O)(=O)c3cnc[nH]3)C2)c1 (centres undefined)	–
SMILES	ST2 inh
CC(C)Cn1cnc2c(N)nc3ccccc3c21	41%
Cc1cc(C(=O)NC2C3CC4CC(C3)CC2C4)ccc1[N+](=O)[O-] (centres undefined)	–
O=C(c1cn(CCN2CCOCC2)nn1)N1CCC(c2nc3ccccc3o2)CC1	–
CCOc1cccc(OCCOc2cccc(C)c2)c1	–
Cc1cc(Nc2ccc(O)cc2)c2cc(Cl)ccc2n1	–
O=c1[nH]nc(C[N+](=O)[O-])c2ccccc12	30%
CS(=O)(=O)c1ccc(N2CCN(c3ccccc3)CC2)c([N+](=O)[O-])c1	–
O=C(NCCC(c1ccccc1)c1ccccc1)C1CCC(=O)N(C2CCCC2)C1 (centres undefined)	–
Cc1cc(S(=O)(=O)N2CCN(S(=O)(=O)c3ccc(Cl)c(C)c3)CC2)ccc1Cl	–
COc1ccc(S(=O)(=O)NCC2CCCN(C(=O)CCn3cccn3)C2)cc1 (centres undefined)	–
Cc1ccc2c(c1)c1c(n2CCN2C(=O)c3ccccc3C2=O)C(=O)CCC1	–
COc1ccc(OC)c(S(=O)(=O)Nc2ccccc2)c1	–
CCCCOc1ccc(C(=O)Nc2c3c(nn2-c2ccccc2C)CS(=O)C3)cc1 (centres undefined)	–
CC(=O)NC(=O)c1cc2ccccc2oc1=Nc1cccc(C(F)(F)F)c1	–
O=C(c1ccc2c(Cl)c3c(nc2c1)CCCC3)N1CCOCC1	–
Cc1ccc(C)c(S(=O)(=O)Nc2ccccc2Cl)c1	–
COc1ccc2c(CN(C)Cc3cccc4ncccc34)[nH]nc2c1	–
CC(C)CN1CCNC(=O)C1CC(=O)N(C)Cc1cccc2cccnc12 (centres undefined)	79.0%
O=C1CC(c2cccs2)CC2=C1C(c1cc(F)ccc1F)Nc1ccccc1N2 (centres undefined)	–
CC(=O)Oc1ccc2c(=O)c(Oc3ccccc3)coc2c1	–
COc1ccc(N=c2scc(-c3ccc(I)cc3)n2CCO)cc1	55%
COc1ccc(C(C[N+](=O)[O-])Sc2ccccc2N)cc1 (centres undefined)	32%!
CC(C)CN1C(=O)c2ccc(S(=O)(=O)c3ccc4c(c3)C(=O)N(CC(C)C)C4=O)cc2C1=O	–
COc1ccc(NC2=C(C)C(=O)CC2)cc1	–
CSc1nc2c(c(=O)[nH]1)C(c1ccc(Cl)cc1)C(C(=O)OC(C)C)=C(C)N2 (centres undefined)	–
SMILES	ST2 inh
O=c1c2cnn(-c3ccccc3)c2ncn1Cc1cccnc1	–
COc1cc(C=O)ccc1OCCOc1ccc(Br)cc1Cl	–
N#CC1=C2N=C(N)c3c(sc4c3CCCCC4)N2C2=C(C(=O)CCC2)C1c1cccnc1 (centres undefined)	–
O=[N+]([O-])c1cccc(-c2nc(N3CCOCC3)c3ccccc3n2)c1	–
O=C1C(=O)N(Cc2ccccc2)c2ccc(Br)cc21	30%
Cc1cc(C)c(S(=O)(=O)N2CCCCC2)cc1S(=O)(=O)N1CCCCC1	–
CCc1ccc(NC(=O)C(NS(=O)(=O)c2ccc3c(c2)oc(=O)n3C)C(C)C)cc1 (centres undefined)	–
COc1ccc(Cc2n[nH]c(=O)c3ccccc23)cc1OC	–
Cc1ccc(CSC2=NCCN2C(=O)c2cccc(F)c2)cc1	–
COc1cccc(CNC(=O)C(=O)Nc2ccc(C)c(Cl)c2)c1	–
OCCC1CN(Cc2nc3ccc(F)cc3[nH]2)CCN1Cc1ccc(F)cc1 (centres undefined)	–
Cc1cc(S(=O)(=O)NCC(=O)NC(C)c2cnn(C)c2)ccc1F (centres undefined)	–
Cc1ccc(-c2cc(O)c3c(c2)CN(C(=O)CN2CCOC2=O)CCO3)s1	–
CCC(C)c1ccc(OCCCCN2CCN(C)CC2)cc1 (centres undefined)	39%
CCc1noc(C)c1C(=O)N1CCC(O)(CN(C)C)C1 (centres undefined)	–
O=C(O)CCC(=O)N1CC[C@H](c2nc3ccccc3s2)C1	–
O=C(O)c1cc(-c2ccoc2)cc(S(=O)(=O)N2CCSCC2)c1	–
O=c1c2ccccc2nc(/C=C/c2ccc3c(c2)OCO3)n1-c1ccc([N+](=O)[O-])cc1	–
CCCCOC(=O)Nc1ccccc1F	–
Brc1ccc(-c2cn3ccc4ccccc4c3n2)cc1	–
O=C1CC(N2CCN(/C=C/c3ccccc3)CC2)C(=O)N1c1ccccc1 (centres undefined)	–
CCOc1ccc(S(=O)(=O)N(CC(=O)Nc2cccc(OC)c2)c2ccccc2)cc1	–
CSC1=C(C#N)C(c2cccc(Cl)c2)CC(=O)N1 (centres undefined)	–
Cc1sc2ncnc(Sc3nnnn3-c3ccccc3)c2c1C	44%
CCC(=O)N1c2ccccc2-c2nnc(SC)nc2OC1c1ccc(C)o1 (centres undefined)	–
SMILES	ST2 inh
O=[N+]([O-])c1ccccc1CN1C[C@H](O)C[C@H]1c1nc(Cc2ccc(F)cc2Cl)no1	–
COc1cccc(C2C3=C(CC(C)(C)CC3=O)Nc3nc(SCc4ccccc4)nn32)c1 (centres undefined)	–
CN(CC(O)Cn1c2ccccc2c2ccccc21)S(=O)(=O)c1ccc(Br)cc1 (centres undefined)	–
CCC(C)n1c(=N)c(C#N)cc2c(=O)n3ccccc3nc21 (centres undefined)	39.0%
CC1(C)CC(C(=O)N2CCOc3c(cc(-c4cccnc4)cc3OCCc3cccs3)C2)CCO1 (centres undefined)	–
O=C(O[C@@H]1Cc2c(O)cc(O)cc2O[C@@H]1c1cc(O)c(O)c(O)c1)c1cc(O)c(O)c(O)c1	31%
